# DT40 TDP1 no CPT: qHTS for Inhibitors of human tyrosyl-DNA phosphodiesterase 1 (TDP1): qHTS in cells in absence of CPT; DT40 Tdp1-/- hTDP1 cells, no CPT, ATP luminescence, 48 h; Potency, µM (highest dose often 46.2 µM), without a hit: top-dose activity change, negative = growth inhibition, hits mostly inhibitors; 15% of 420,000 active; AID 686978, 2013; note: potency is the fitted concentration of half-maximal effect; nearly all actives have a fitted effect of over 55% in size
#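 Chicken DT40 Tdp1-/- cells complemented with human TDP1, screened without camptothecin (DMSO vehicle only), 400 cells/well. Compounds pin-transferred, cells incubated at 37 °C for at least 48 hr. Growth read as ATP-dependent luminescence (CellTiter-Glo, 30 min at RT).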
# HT1080NT lethal: kills 2HG-producing HT-1080-NT fibrosarcoma cells | HT-1080-NT fibrosarcoma viability, CellTiter-Glo ATP luminescence, 48 h | Potency, µM (doses to about 46.1 µM), inactives show at the highest dose activity, negative = less viability, usual class: cytotoxic | 1.6% of 360,000 active;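 note: NT is the 2HG producing partner of a matched IDH1 knockdown line; potency is the fitted concentration of half-maximal effect; 0% = DMSO-treated cells and -100% = media-only wells without cells; nearly all actives have a fitted effect of over 55% in size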
#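 Luminescent CellTiter-Glo readout after 48 hours of compound exposure at 37 degrees C defined viability of HT-1080-NT cells. Activity was normalized to DMSO wells and cell-free media wells; concentration-response curves were fitted and assigned curve classes.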
# IL-1B inflam inh: blocks inflammasome-driven IL-1 beta release; 4.7% of 360,000 active; activity change, % at 57.5 µM; THP-1 LPS/ATP IL-1B secretion, AlphaLISA, 16 h; stronger effect = lower value; in the data active = activity change below about -50%; inconclusive = mostly about -30% to -49%
#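 Secreted IL-1B measured by AlphaLISA bead assay after 16 h compound exposure of THP-1 cells; compounds (final up to 57.5 uM) added 1 h before LPS (250 ng/mL) and ATP (1.25 mM) stimulation; lower signal means less secretion.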
# DT40 TDP1 CPT: growth inhibition of DT40 Tdp1-/-;hTDP1 cells with camptothecin (screen for TDP1 inhibitors); 12% of 420,000 active; Potency, µM (top dose mostly 46.2 µM), for inactives: at the highest dose activity change, negative = growth inhibition, hits mostly inhibitors; chicken DT40 Tdp1-/-;hTDP1 cells + 20 nM CPT, ATP luminescence, 48 h; note: potency is the fitted concentration of half-maximal effect; nearly all actives have a fitted effect of over 55% in size
#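 Chicken DT40 Tdp1-/- cells complemented with human TDP1, 400 cells/well, exposed to compounds plus 20 nM camptothecin for at least 48 h at 37 C; viability read as ATP content by CellTiter-Glo luminescence.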
# HT1080 IDH1KD tx: HT-1080 IDH1 knockdown cell toxicity (counter line); HT-1080 IDH1 knockdown viability, ATP luminescence, 48 h; Potency, µM (titrated, usually from 46.1 µM), for inactives: at the highest dose activity, negative = toxicity, actives largely listed as cytotoxic; 2% of 360,000 active;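 note: potency is the fitted concentration of half-maximal effect; 0% = DMSO wells and -100% = cell-free medium wells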
#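 Luminescent ATP read-out (CellTiter-Glo, 10 min at room temperature) after 48 h compound exposure at 37 °C gave viability of IDH1-knockdown HT-1080 cells. Activity was normalised to DMSO and cell-free wells, then fitted as concentration-response curves.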
# Active calls of the source: *; ? = inconclusive; nt = no result given; [ ] = remark or other dose. Sampled rows, rich in hits. Any-hit rate of the full collection: about 19%. Unless noted, calls come from the whole dose curve; as a rule, active = well fitted curve in the direction sought with a large enough effect; inconclusive = small, poorly fitted or top-dose-only effect, or another doubt; inactive = no such curve, though single readings can be large; an effect the other way counts as inactive or inconclusive. Unless noted, % is set by controls: 0 for no effect and ±100 for the full control effect.
SMILES,DT40 TDP1 no CPT,HT1080NT lethal,IL-1B inflam inh,DT40 TDP1 CPT,HT1080 IDH1KD tx
CC[C@H](NC(=O)/C=C/[C@H]1O[C@@H](n2cc(C)c(=O)[nH]c2=O)C[C@@H]1O)c1ccccc1,4%,1%,0,4%,15%
Cc1ccc(C2c3c(-c4cc(C)ccc4O)n[nH]c3C(=O)N2Cc2ccco2)cc1 (configuration not stated),?,nt,nt,23µM*,nt
O=C(NC(=S)NC1CCCCC1)c1ccc(F)cc1,-11%,-11%,-2,-17%,0%
COc1ccc(CCNS(=O)(=O)c2ccc(Br)s2)cc1,-16%,8%,-5,-11%,0%
Cc1cccc(NC(=S)NC2CC3CCCC(C2)N3Cc2ccccc2)c1C (configuration not stated),?,7%,-28,16µM*,-3%
COC(=O)c1ccccc1NC(=O)COC(=O)c1ccccc1N=Nc1ccc(N(C)C)cc1,16µM*,-2%,0,16µM*,-5%
Cc1sc2ncnc(N3CCC(C(=O)NNC(=O)c4ccc(Cl)cc4)CC3)c2c1C,15µM*,-9%,-81*,16µM*,-6%
NC(c1csc(NC(=O)Nc2cccc(Cl)c2)n1)C1CCCCC1 (configuration not stated),?,18µM*,-96*,18µM*,18µM*
Cc1ccccc1OCC(=O)Nc1ccc2nc(SCC(=O)N(C)c3ccccc3)sc2c1,10µM*,nt,nt,18µM*,nt
CC1CCN(C(=S)NC(=O)c2cccs2)CC1,?,-2%,33,?,-28%
Cc1sc2ncnc(N/N=C/c3cccc(O)c3)c2c1C,-22%,?,-19,2%,?
CCCn1c(C)cc(C(=O)COc2ccc(S(=O)(=O)N(CC)CC)cc2[N+](=O)[O-])c1C,23µM*,-1%,-28,21µM*,-15%
CCOC(=O)C1CCCN(S(=O)(=O)c2ccc(OC)cc2)C1 (configuration not stated),-15%,11%[9.24 µM],0,-22%,8%
Cc1ccc2nc(-c3cccc(N)c3)[nH]c2c1,?,?,-4,15µM*,?
CN(CC(=O)Nc1ccccc1Cl)CC(=O)Nc1ccccc1[N+](=O)[O-],21µM*,-12%,17,?,-19%
COC(=O)[C@H]1[C@@H]2C[C@H]3c4[nH]c5ccccc5c4CCN3C[C@@H]2CC[C@@H]1O,-15%,nt,nt,9%,nt
CCOC(=O)c1c(C)[nH]c(C)c1S(=O)(=O)N1CCC(C(=O)Nc2ccc(OC)c(OC)c2)CC1,6%,nt,nt,21%,nt
COc1cc(OC)c(/C=C/c2c3ccccc3cc[n+]2C)c(OC)c1,0.089µM*,nt,nt,0.32µM*,nt
COc1ccccc1CCNc1ncnc2c1nnn2C,-28%,nt,nt,-12%,nt
O=C(COC(=O)c1cccnc1Cl)NCc1ccco1,-3%,11%,10,19%,5%
C=CCc1ccccc1Oc1cc(OC)nc(N)n1,?,5%,24,?,4%
O=C1NC(=O)N(Cc2ccccc2F)C1=O,-7%,17%,-7,2%,-1%
O=C(CS(=O)c1ccccc1[N+](=O)[O-])Oc1ccc(Br)cc1 (configuration not stated),-17%,-14%,-62*,-19%,-9%
CCCCCC[N+](C)(C)CCSSCC[N+](C)(C)CCCCCC,-5%,11%,-11,-7%,1%
COC(=O)c1cc(NC(=O)Cc2ccccc2[N+](=O)[O-])cc(C(=O)OC)c1,-11%,3%,26,-16%,-2%
CCC1CCCCN1S(=O)(=O)c1ccc(S(=O)(=O)N(Cc2cccs2)C2CC2)cc1 (configuration not stated),23µM*,8%,62,18µM*,7%
